Consider seven molecules from PubChem BioAssay (NCI).

Values joined by “and” are separate entries in the source; they are usually repeats but may differ in a detail not shown here. Equal entries are not always repeated. About 83,000 compounds went through this panel and 20% of them were active in at least one assay; those are over-represented in the sample as a whole.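 A percent growth of 40 corresponds to 60% growth inhibition; 0 means no net growth; -100 means all cells died. Active threshold: below 10.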 Unmarked numbers belong to inactive results. Active and inactive are the calls of the source.

Holding throughout (assay): NCI-60 one-dose screen, 48 h (100 = growth as untreated, 0 = no growth, -100 = all killed)
What all share (conditions): 10 µM unless noted

For assay [1], the system named is HCT-15 colon.
The subject of assay [2] is HT29 colon.
Assay [3] relates to SNB-75 CNS.
Assay [4] concerns SNB-19 CNS.
Assay [5] deals with U251 CNS.
Assay [6] relates to PC-3 prostate.
Assay [7] relates to SK-MEL-5 melanoma.
In assay [8] the test system is UACC-62 melanoma.
The subject of assay [9] is LOX IMVI melanoma.
Assay [10] deals with SK-MEL-28 melanoma.
Assay [11] has as its system EKVX NSCLC.
Assay [12] relates to SN12C renal.
For assay [13], the system named is UO-31 renal.
Assay [14] relates to TK-10 renal.
In assay [15] the test system is ACHN renal.
The subject of assay [16] is CAKI-1 renal.
The test system of assay [17] is A498 renal.
The subject of assay [18] is HL-60(TB) leukemia.
Assay [19] has as its system CCRF-CEM leukemia.
Assay [20] deals with SK-MEL-2 melanoma.

With `N#Cc1ccc(Cl)cc1`, the growth was 110% in assay [1]; 84.4% in [2]; 101% in assay [3]; 108% in assay [4]; 105% in assay [5]; 129% in [6]. The growth is 106% in [7]; 104% in [8]; 106% in assay [9]; 117% in assay [10]; 117% in assay [11]; 107% in assay [12]. Also, the growth in [13] is 94.6%; in assay [14], 60.3%; in assay [15] it was 102%; in assay [16], 111%; in [17], 134%; in assay [18], 83.9%. The growth in assay [19] is 99.5%.
In the case of `CCN1C(=O)CC(=O)N(CC)C1=S`, the growth was 96.4% in assay [1]; 92.1% in assay [2]; 72.4% in assay [3]; 101% in assay [4]; 105% in [5]; 100% in assay [6]. Also, the growth in assay [7] was 96.8%; in [8], 95.5%; in assay [9], 100%; in assay [10], 105%; in assay [20], 97%; in [11], 108%. For the same molecule, the growth is 99.3% in assay [12]; 105% in assay [14]; 101% in assay [15]; 76.8% in assay [16]; 94.6% in [17]; 68.7% in [18]. Further, the growth in [19] was 94.8%.
Take `CC(C)c1cccc(C(C)C)c1O`: the growth is 99.1% and 107% in assay [1]; 99.4% and 102% in assay [2]; 109% and 81.4% in assay [3]; 123% and 94% in [4]; 97.2% and 99.7% in [5]; 99.7% and 93.8% in assay [6]. Also, the growth in assay [7] is 110%; in assay [8] it was 118% and 92.1%; in [9], 96.9% and 105%; in assay [10], 115% and 104%; in assay [20], 113%; in [11], 101% and 94.5%. The growth was 108% and 104% in assay [12]; 88% in assay [13]; 116% and 94.6% in [14]; 104% and 105% in assay [15]; 95.1% and 88.4% in assay [16]; 97.9% and 85.9% in assay [18]. Also, in assay [19], the growth is 107% and 90.6%.
With `c1ccc2c(c1)sc1ccccc12`, the growth was 103% in assay [1]; 99.8% in [2]; 85.3% in assay [3]; 98.4% in assay [4]; 99.3% in [5]; 84.7% in [6]. The growth in [7] was 91.1%; in assay [8], 100%; in [9] it was 93.9%; in [10], 105%; in assay [20], 113%; in assay [11] it was 93.6%. Moreover, the growth in assay [12] is 98.4%; in [13], 79.2%; in assay [15] it was 89.6%; in [16], 84.4%; in assay [17], 113%; in assay [19], 103%.
As to `CC[C@H](C)[C@H](NC(=O)CN(C)C)C(=O)N(C)[C@H](C[C@@H](OC(C)=O)c1nc(C(=O)NC23C4C5C2C2C3C4C52C(=O)OC)cs1)C(C)C` (stereo not given in full), the growth in [1] is 14.7%; in [2], 2.31% (active); in assay [3], 30.1%; in [4], 40.2%; in assay [5], 16.7%; in assay [6] it was 25.6%. The growth in [7] is 5.45% (active); in assay [8], 29.9%; in assay [9], 15.3%; in [10], 61.5%; in assay [20] it was 34%; in [11], 40.4%. Also, the growth was 31.8% in assay [12]; 57.7% in [14]; 42.6% in [15]; 44.8% in assay [16]; -26.5% (active) in assay [18]; 6.24% (active) in assay [19].
Consider `c1ccc2c(c1)O[As](O[As]1Oc3ccccc3O1)O2`, for which the growth was 29.9% in [1]; 24.8% in assay [2]; 1.6% (active) in assay [3]; 82.9% in assay [4]; 1.07% (active) in [5]; 36.9% in assay [6]. Further, the growth in assay [7] is 20.7%; in assay [8] it was 43.8%; in assay [9] it was 30.9%; in [10], 44.4%; in assay [20], 5.79% (active); in assay [12] it was 40.2%. The growth was 32.2% in [13]; 61.6% in assay [14]; 59.3% in assay [15]; 16.5% in assay [16]; 27.5% in [17]; -28.3% (active) in [18].
For the molecule `O=[N+]([O-])c1ccc2scc3c4ccccc4nc-3c2c1`, the growth in [1] was -36.7% (active); in [2] it was -47% (active); in assay [3], -42% (active); in assay [4], 46.7%; in assay [5], -92.4% (active); in assay [6], -53.4% (active). Besides, the growth in assay [7] was 8.28% (active); in assay [8], -61% (active); in assay [9], -87.1% (active); in assay [10] it was -56.1% (active); in assay [20], -63.2% (active); in [11] it was 37.1%. The growth in [12] is -36% (active); in assay [14], -53.7% (active); in assay [15] it was -97.5% (active); in assay [16] it was -40.6% (active); in assay [17], 44.9%; in assay [18], 1.24% (active). In assay [19], the growth is -12.3% (active).
